Laboratory results as given in ChEMBL document CHEMBL1961873, “Compounds: GSK PKIS; Assays: Nanosyn kinase panel” (2012).

What was measured:
[1] = target: Mitogen-activated protein kinase 3 (Homo sapiens) (UniProt P27361); conditions: at 1 µM;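 also: values are mean percent inhibition of MAPK3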
[2] = target: SRSF protein kinase 3 (Homo sapiens) (UniProt Q9UPE1); conditions: at 0.1 µM
[3] = target: SRSF protein kinase 3 (Homo sapiens) (UniProt Q9UPE1); conditions: at 1 µM
[4] = target: Mitogen-activated protein kinase 14 (Homo sapiens) (UniProt Q16539); conditions: at 0.1 µM
[5] = target: Mitogen-activated protein kinase 14 (Homo sapiens) (UniProt Q16539); conditions: at 1 µM
[6] = target: Mitogen-activated protein kinase 11 (Homo sapiens) (UniProt Q15759); conditions: at 0.1 µM
[7] = target: Mitogen-activated protein kinase 11 (Homo sapiens) (UniProt Q15759); conditions: at 1 µM
[8] = target: T1, Mitogen-activated protein kinase 13 (Homo sapiens) (UniProt O15264); conditions: at 0.1 µM
T1 sequence (whole entry): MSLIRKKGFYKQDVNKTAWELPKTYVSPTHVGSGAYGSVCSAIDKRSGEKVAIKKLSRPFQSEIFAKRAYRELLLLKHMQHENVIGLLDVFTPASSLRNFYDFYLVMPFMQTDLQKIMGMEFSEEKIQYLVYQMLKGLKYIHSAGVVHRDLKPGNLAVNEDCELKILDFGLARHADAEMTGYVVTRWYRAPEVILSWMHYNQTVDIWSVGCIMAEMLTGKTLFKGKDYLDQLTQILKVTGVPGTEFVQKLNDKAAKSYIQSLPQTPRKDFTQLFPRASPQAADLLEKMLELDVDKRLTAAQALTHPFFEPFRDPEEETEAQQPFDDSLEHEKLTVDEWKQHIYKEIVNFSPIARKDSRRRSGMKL

[9] = target: T1, Mitogen-activated protein kinase 13 (Homo sapiens); conditions: at 1 µM
[10] = target: T2, Mitogen-activated protein kinase 12 (Homo sapiens) (UniProt P53778); conditions: at 0.1 µM
T2 sequence (whole entry): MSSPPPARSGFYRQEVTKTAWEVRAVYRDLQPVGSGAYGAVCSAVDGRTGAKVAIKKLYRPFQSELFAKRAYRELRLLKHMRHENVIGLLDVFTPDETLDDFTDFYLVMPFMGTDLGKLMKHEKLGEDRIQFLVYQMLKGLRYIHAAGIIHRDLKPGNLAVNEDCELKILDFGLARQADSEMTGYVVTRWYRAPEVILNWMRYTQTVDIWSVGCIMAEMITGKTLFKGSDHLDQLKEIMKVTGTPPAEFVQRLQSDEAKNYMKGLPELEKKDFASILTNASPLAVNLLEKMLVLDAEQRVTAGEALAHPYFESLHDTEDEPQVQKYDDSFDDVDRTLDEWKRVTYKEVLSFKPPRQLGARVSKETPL

Sequence of SRSF protein kinase 3 (Homo sapiens) (Q9UPE1 whole entry): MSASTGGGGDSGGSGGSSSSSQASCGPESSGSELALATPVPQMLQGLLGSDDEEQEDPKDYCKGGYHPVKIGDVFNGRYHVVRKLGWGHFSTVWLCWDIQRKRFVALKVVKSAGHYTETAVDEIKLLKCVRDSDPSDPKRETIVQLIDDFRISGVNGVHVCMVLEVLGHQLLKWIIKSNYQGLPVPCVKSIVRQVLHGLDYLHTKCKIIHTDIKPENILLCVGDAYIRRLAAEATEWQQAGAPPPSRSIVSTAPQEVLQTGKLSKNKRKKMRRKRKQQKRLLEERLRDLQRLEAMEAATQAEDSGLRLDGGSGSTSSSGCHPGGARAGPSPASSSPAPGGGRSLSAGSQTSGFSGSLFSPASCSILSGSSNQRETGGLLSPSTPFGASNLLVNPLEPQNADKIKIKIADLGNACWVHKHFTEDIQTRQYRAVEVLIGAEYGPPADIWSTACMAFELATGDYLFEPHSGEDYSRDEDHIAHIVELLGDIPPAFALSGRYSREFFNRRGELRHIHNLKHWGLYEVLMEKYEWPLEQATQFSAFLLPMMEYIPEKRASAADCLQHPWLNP
Sequence of Mitogen-activated protein kinase 14 (Homo sapiens) (Q16539 whole entry): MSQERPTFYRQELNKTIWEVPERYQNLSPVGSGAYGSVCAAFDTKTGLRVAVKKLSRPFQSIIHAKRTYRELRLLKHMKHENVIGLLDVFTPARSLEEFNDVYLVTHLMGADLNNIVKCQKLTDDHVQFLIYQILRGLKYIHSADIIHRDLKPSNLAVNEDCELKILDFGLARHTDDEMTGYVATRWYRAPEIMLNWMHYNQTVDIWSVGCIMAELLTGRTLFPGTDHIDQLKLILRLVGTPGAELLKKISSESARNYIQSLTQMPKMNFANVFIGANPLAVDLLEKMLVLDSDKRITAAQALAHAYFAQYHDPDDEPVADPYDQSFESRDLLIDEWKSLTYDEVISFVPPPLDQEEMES
Sequence of Mitogen-activated protein kinase 11 (Homo sapiens) (Q15759 whole entry): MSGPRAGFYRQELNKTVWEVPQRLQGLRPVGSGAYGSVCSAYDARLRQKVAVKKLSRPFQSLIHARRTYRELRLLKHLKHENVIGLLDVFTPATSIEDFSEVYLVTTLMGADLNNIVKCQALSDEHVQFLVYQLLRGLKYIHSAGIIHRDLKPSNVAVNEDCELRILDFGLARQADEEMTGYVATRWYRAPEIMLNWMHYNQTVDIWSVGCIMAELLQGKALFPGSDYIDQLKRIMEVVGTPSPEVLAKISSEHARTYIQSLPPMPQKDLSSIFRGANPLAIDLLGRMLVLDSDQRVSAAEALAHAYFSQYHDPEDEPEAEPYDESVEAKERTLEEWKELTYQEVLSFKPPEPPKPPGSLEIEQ
Sequence of Mitogen-activated protein kinase 3 (Homo sapiens) (P27361 whole entry): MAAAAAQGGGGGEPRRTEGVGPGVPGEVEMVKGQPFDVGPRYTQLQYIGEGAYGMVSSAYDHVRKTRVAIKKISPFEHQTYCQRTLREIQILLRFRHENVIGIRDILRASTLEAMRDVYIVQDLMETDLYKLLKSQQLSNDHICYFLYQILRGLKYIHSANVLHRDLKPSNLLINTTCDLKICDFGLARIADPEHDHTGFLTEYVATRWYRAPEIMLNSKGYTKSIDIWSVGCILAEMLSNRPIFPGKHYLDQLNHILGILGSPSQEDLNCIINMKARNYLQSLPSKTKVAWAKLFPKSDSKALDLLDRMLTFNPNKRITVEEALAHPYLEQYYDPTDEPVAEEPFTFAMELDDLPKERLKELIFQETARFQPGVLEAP

| SMILES | inhibition [1] | inhibition [2] | inhibition [3] | inhibition [4] | inhibition [5] | inhibition [6] | inhibition [7] | inhibition [8] | inhibition [9] | inhibition [10] |
| --- | --- | --- | --- | --- | --- | --- | --- | --- | --- | --- |
| COC(=O)Nc1nc2cc(Oc3ccc(NC(=O)Nc4cccc(Br)c4)cc3)ccc2[nH]1 | 3.83% | -0.78% | 1.64% | 7.25% | 17.1% | 7.96% | 17% | 2.44% | 0.89% | 2.07% |
| CCOc1nccc2c1nc(-c1nonc1N)n2CC | 3.56% | 0.36% | 4.21% | -6.67% | 6.06% | 3.87% | 7.56% | 2.58% | 2.91% | 0.94% |
| NC(=O)c1cccc(Nc2nccc(Nc3cccc(F)c3)n2)c1 | 1.21% | -1.02% | -0.91% | 2.29% | 2.5% | 0.85% | 1.67% | -0.02% | 0.02% | 1.16% |
| Cc1cc(O)cc(C)c1/C=C/c1cncc(C(=O)N(C)C)c1 | 2.75% | 1.6% | 2.35% | 5.83% | 7.03% | 3.38% | 8.48% | 1.6% | 3.68% | 4.71% |
| c1ccc(Cc2nc3ccc(Nc4ncnc5ccccc45)cc3[nH]2)cc1 | 4.11% | 0.5% | -0.46% | 6.98% | 6.36% | 2.73% | 2.79% | 4.91% | 5.18% | 1.83% |
| COc1cc2ncn(-c3cc(OCc4ccccc4S(C)(=O)=O)c(C#N)s3)c2cc1OC | 4.78% | 0.72% | 1.49% | 4.48% | 8.47% | 2.79% | 6.97% | 1.05% | 3.85% | 0.36% |
| Oc1cccc(-c2nc(-c3ccccc3)[nH]c2-c2ccncc2)c1 | 5.5% | 1.08% | 12.3% | 34.9% | 71.1% | 10.7% | 47.7% | 1.41% | 3.86% | -0.21% |
| Cc1ccc2c(c1)/C(=N/Nc1ccc(S(N)(=O)=O)cc1)C(=O)N2 | 1.36% | -0.75% | -2.57% | 1.29% | 5.27% | 3.1% | 6.52% | -0.85% | 0.5% | 0.27% |
| Cc1ccc(NC(=O)CC2CC2)cc1-c1ccc(C(=O)NCC2CC2)cc1 | 3.92% | -0.32% | 3.16% | 29.7% | 74.3% | 17.2% | 60.8% | 3.22% | 4.09% | 0.38% |
| Nc1nccc(-c2c(-c3ccc(F)cc3)ncn2CCCN2CCOCC2)n1 | 5.63% | -3.36% | -1.79% | 21.2% | 64.9% | 6.8% | 20.2% | 2.28% | 5.09% | 1.09% |
| O=C1Nc2ccccc2/C1=C/Nc1ccc2[nH]c(=O)[nH]c2c1 | 3.88% | -2.26% | -0.78% | 11.6% | 11.5% | 5.12% | 9.63% | 3.8% | 4.97% | 0.57% |
| Nc1nccc(-c2c(-c3ccc(F)cc3)nn3cc(C(F)(F)F)ccc23)n1 | 2.32% | -1.48% | -1.99% | 7.89% | 47.2% | 4.49% | 10.5% | 0.69% | -1.62% | 1.12% |
| COc1cc(Nc2nccc(-c3cnn4ncccc34)n2)cc(OC)c1 | 9.37% | -0.86% | -1.27% | 2.59% | 10.3% | 2.14% | 10.7% | 1.49% | 12.1% | 1.04% |
| CCCN1CCCC(c2ccc(Nc3nc(Nc4cc(F)ccc4C(N)=O)c4cc[nH]c4n3)c(OC)c2)C1 (stereo not given) | 9.65% | 4.66% | 28.2% | 13.9% | 17.1% | 7.57% | 14.5% | 6.1% | 7.07% | 3.99% |
| NS(=O)(=O)c1ccc(Nc2cc(-c3cccc(O)c3)n[nH]2)cc1 | 3.73% | 0.13% | -0.83% | 4.9% | 9.21% | 7.39% | 9.77% | 2.03% | 7.23% | 3.84% |
| CN(C)CCCn1c(-c2nonc2N)nc2cnccc21 | 2.88% | -1.86% | -1.05% | 5.93% | 12.9% | 3.87% | 8.3% | 1.23% | 4.99% | 3.33% |
| COc1ccc2ncnc(Nc3ccc(OCc4ccccc4)cc3)c2c1 | 4.61% | -1.92% | 0.73% | 5.87% | 10.2% | 2.79% | 7.38% | 0.25% | 1.34% | -0.24% |
